“And” between values parts separate entries of the source, which are not always exact repeats. Equal entries are not always repeated. The source made the active and inactive calls. How the calls were made is not given here.
target: Nuclear receptor subfamily 1 group I member 2 (Rattus norvegicus) (UniProt Q9R1A7); experiment: qHTS assay for small molecule activators of the rat pregnane X receptor (rPXR) signaling pathway (AID 651751); settings: rPXR reporter cells, luciferase (One-Glo), 24 h; further: 0% is about no effect
Sequence (Q9R1A7 whole entry, looked up): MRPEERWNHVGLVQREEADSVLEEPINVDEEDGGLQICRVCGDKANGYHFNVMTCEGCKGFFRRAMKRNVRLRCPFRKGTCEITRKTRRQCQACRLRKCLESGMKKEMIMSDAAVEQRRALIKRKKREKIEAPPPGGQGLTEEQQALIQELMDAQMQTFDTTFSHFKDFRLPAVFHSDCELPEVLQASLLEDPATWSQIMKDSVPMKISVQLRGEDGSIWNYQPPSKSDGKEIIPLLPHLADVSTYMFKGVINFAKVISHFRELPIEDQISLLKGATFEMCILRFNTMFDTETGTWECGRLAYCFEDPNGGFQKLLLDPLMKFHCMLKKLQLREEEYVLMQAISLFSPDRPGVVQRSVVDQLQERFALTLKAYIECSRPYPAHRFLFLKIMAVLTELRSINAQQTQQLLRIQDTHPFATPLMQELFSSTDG

Row | Compound | max response
1 | CC(C)(Oc1ccc(CCNC(=O)c2ccc(Cl)cc2)cc1)C(=O)O | -5.47% (inactive)
2 | NC(=O)N1c2ccccc2C=Cc2ccccc21 | 5.91% (inactive) and 3.5% (inactive)
3 | Nc1nc(N)c2nc(-c3ccccc3)c(N)nc2n1 | 0.808% (inactive) and 7.32% (inactive)
4 | COc1ccc(CN(CCN(C)C)c2ccccn2)cc1 | 7.02% (inactive)
5 | NC(=Nc1ccccc1)Nc1ccccc1 | -0.275% (inactive) and 5.17% (inactive)
6 | CN=C(NC#N)NCCSCc1nc[nH]c1C | 5.73% (inactive)
7 | Cc1ccc(S(=O)(=O)NC(=O)NN2CCCCCC2)cc1 | 0.57% (inactive)
8 | O=C(O)CCCCCCCC(=O)O | -2.29% (inactive)
9 | C[C@]12C=CC(=O)C=C1CC[C@H]1[C@@H]3C[C@@H](O)[C@](O)(C(=O)CO)[C@@]3(C)C[C@H](O)[C@@]12F | 3.64% (inactive)
10 | CCCCNC(=O)NS(=O)(=O)c1ccc(C)cc1 | -1.54% (inactive) and 0.831% (inactive)
11 | CC(=O)Nc1nnc(S(N)(=O)=O)s1 | 0.356% (inactive)
